The nature of experiment [1]: Quantitative High-Throughput drug screen in 47 multiple myeloma cell lines against the NCATS MIPE library collection: LP1_DSMZ cell viability assay (AID 1918982). Note: nearly all actives have a fitted effect of over 35% in size. A digest of the protocol:
(§1)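 Inhibition of viability over 48 h was scored by ATP content (CellTiter-Glo) in 500-cell wells. Zero and full viability were defined by media-only and DMSO-only wells.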

The nature of experiment [2]: Quantitative High-Throughput drug screen in 47 multiple myeloma cell lines against the NCATS MIPE library collection: KMS28PE_JCRB cell viability assay (AID 1918983). Note: nearly all actives have a fitted effect of over 35% in size. The gist of the method:
as §1

A short description of experiment [3]: Quantitative High-Throughput drug screen in 47 multiple myeloma cell lines against the NCATS MIPE library collection: L363_DSMZ cell viability assay (AID 1918984). Note: nearly all actives have a fitted effect of over 40% in size. The gist of the method:
as §1

The nature of experiment [4]: Quantitative High-Throughput drug screen in 47 multiple myeloma cell lines against the NCATS MIPE library collection: KMS34_JCRB cell viability assay (AID 1918985). Note: nearly all actives have a fitted effect of over 40% in size. The gist of the method: as §1
Experiment [5] is described as follows: Quantitative High-Throughput drug screen in 47 multiple myeloma cell lines against the NCATS MIPE library collection: OCIMY5_PLB cell viability assay (AID 1918988). Note: nearly all actives have a fitted effect of over 65% in size. The gist of the method:
as §1

A short description of experiment [6]: Quantitative High-Throughput drug screen in 47 multiple myeloma cell lines against the NCATS MIPE library collection: OPM1_PLB cell viability assay (AID 1918989). Note: nearly all actives have a fitted effect of over 40% in size. A digest of the protocol:
as §1

Experiment [7] is described as follows: Quantitative High-Throughput drug screen in 47 multiple myeloma cell lines against the NCATS MIPE library collection: XG6_PLB cell viability assay (AID 1919865). Note: nearly all actives have a fitted effect of over 40% in size. The gist of the method:
as §1

Experiment [8] in a line: Quantitative High-Throughput drug screen in 47 multiple myeloma cell lines against the NCATS MIPE library collection: PE2_PLB cell viability assay (AID 1919869). Note: nearly all actives have a fitted effect of over 35% in size. The gist of the method:
as §1

A short description of experiment [9]: Quantitative High-Throughput drug screen in 47 multiple myeloma cell lines against the NCATS MIPE library collection: RPMI8226_ATCC cell viability assay (AID 1919871). Note: nearly all actives have a fitted effect of over 30% in size. A digest of the protocol: as §1
The nature of experiment [10]: Quantitative High-Throughput drug screen in 47 multiple myeloma cell lines against the NCATS MIPE library collection: OPM2_DSMZ cell viability assay (AID 1919872). Note: nearly all actives have a fitted effect of over 30% in size. A digest of the protocol: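 Relative luminescence from CellTiter-Glo served as the viability signal, referenced to DMSO-treated (100%) and cell-free medium (0%) controls. Treatment lasted 48 hours at 37C with 500 cells per well.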

Experiment [11] in a line: Quantitative High-Throughput drug screen in 47 multiple myeloma cell lines against the NCATS MIPE library collection: KMS11_JCRBsus cell viability assay (AID 1919873). Note: nearly all actives have a fitted effect of over 50% in size. The gist of the method: as §1
Experiment [12] is described as follows: Quantitative High-Throughput drug screen in 47 multiple myeloma cell lines against the NCATS MIPE library collection: KMS28BM_JCRB cell viability assay (AID 1919874). Note: nearly all actives have a fitted effect of over 35% in size. A digest of the protocol: as §1
Experiment [13] can be described thus: Quantitative High-Throughput drug screen in 47 multiple myeloma cell lines against the NCATS MIPE library collection: SKMM1_PLB cell viability assay (AID 1919863). For viability: series mostly up to about 46 µM. Note: nearly all actives have a fitted effect of over 35% in size. To be noted: SKMM1 myeloma viability, CellTiter-Glo ATP, 48 h; viability: hits give low values. A digest of the protocol: as §1
The nature of experiment [14]: Quantitative High-Throughput drug screen in 47 multiple myeloma cell lines against the NCATS MIPE library collection: XG1_PLB cell viability assay (AID 1919866). Note: nearly all actives have a fitted effect of over 35% in size. The gist of the method:
as §1

Experiment [15] in a line: Quantitative High-Throughput drug screen in 47 multiple myeloma cell lines against the NCATS MIPE library collection: UTMC2_PLB cell viability assay (AID 1919868). Note: nearly all actives have a fitted effect of over 55% in size. The gist of the method:
as §1

A short description of experiment [16]: Quantitative High-Throughput drug screen in 47 multiple myeloma cell lines against the NCATS MIPE library collection: PCM6_Riken cell viability assay (AID 1919870). Note: nearly all actives have a fitted effect of over 30% in size. The gist of the method: as §1
The nature of experiment [17]: Quantitative High-Throughput drug screen in 47 multiple myeloma cell lines against the NCATS MIPE library collection: OCIMY7_PLB cell viability assay (AID 1918987). Note: nearly all actives have a fitted effect of over 65% in size. A digest of the protocol:
as §1

Experiment [18] in a line: Quantitative High-Throughput drug screen in 47 multiple myeloma cell lines against the NCATS MIPE library collection: U266_ATCC cell viability assay (AID 1919864). Note: nearly all actives have a fitted effect of over 35% in size. The gist of the method:
as §1

The nature of experiment [19]: Quantitative High-Throughput drug screen in 47 multiple myeloma cell lines against the NCATS MIPE library collection: VP6_DJ cell viability assay (AID 1919867). Note: nearly all actives have a fitted effect of over 40% in size. A digest of the protocol:
as §1

Records with an inconclusive call do not appear. A number with no mark means an inactive call. Activity calls are given as the source filed them. Calls come from the whole dose curve; as a rule, active = well fitted cell-killing curve with a large enough effect; inconclusive = small, poorly fitted or top-dose-only effect, or effect the other way; inactive = no such curve, though single readings can be large or run the other way.
Potency is the fitted concentration of half-maximal effect.

On to `Cn1c(=O)c2c(ncn2CC(O)CO)n(C)c1=O` (stereo not given), for which the Potency result in experiment [1], in experiment [2], in experiment [4], in experiment [5], in experiment [6] and in [7] was “inactive” each time. Further, the Potency entry in experiment [8], in experiment [9], in experiment [10], in experiment [11] and in experiment [12] was “inactive” each time. Further, the Potency in experiment [3] was 5.26 µM (active).

As usually defined, the viability is a read-out of living cells in per cent, often relative to untreated cells. In the case of `C[C@@H]1CN(c2c(F)c(N)c3c(=O)c(C(=O)O)cn(C4CC4)c3c2F)C[C@H](C)N1`, the Potency entry in experiment [1], in experiment [2], in experiment [3], in experiment [4], in experiment [6] and in experiment [7] was “inactive” each time. Besides, the Potency result in experiment [14], in experiment [15], in [8], in experiment [16], in experiment [9] and in [10] was “inactive” throughout. For the same compound, the Potency entry in [11] and in [12] was “inactive” throughout. For the same compound, in [13], the viability is 160%.

Regarding `Cc1ccc(S(=O)(=O)N[C@@H](Cc2ccccc2)C(=O)CCl)cc1`, the Potency in [1] is 20.9 µM (active); in experiment [2] it was 20.9 µM (active); in [3], 11.8 µM (active); in experiment [4], 20.9 µM (active); in [17], 3.32 µM (active); in experiment [5], 7.43 µM (active). The Potency in [6] was 9.35 µM (active); in [13] it was 18.7 µM (active); in experiment [18], 18.7 µM (active); in [7], 14.8 µM (active); in experiment [14] it was 7.43 µM (active); in [19] it was 9.35 µM (active). Further, the Potency in [15] was 13.2 µM (active); in experiment [8], 10.5 µM (active); in experiment [16], 11.8 µM (active); in experiment [9], 20.9 µM (active); in experiment [10], 18.7 µM (active); in experiment [11] it was 9.35 µM (active). Further, in experiment [12], the Potency is 11.8 µM (active).

In the case of `CNC(=O)c1cc(Oc2ccc(NC(=O)Nc3ccc(Cl)c(C(F)(F)F)c3)cc2)ccn1`, the Potency was 20.9 µM (active) in [1]; 26.4 µM (active) in experiment [2]; 6.62 µM (active) in [3]; 20.9 µM (active) in experiment [4]; 3.32 µM (active) in [17]; 23.5 µM (active) in experiment [5]. Moreover, the Potency is 10.5 µM (active) in experiment [6]; 29.6 µM (active) in [13]; 23.5 µM (active) in experiment [18]; 0.148 µM (active) in experiment [7]; 5.9 µM (active) in experiment [14]; 8.33 µM (active) in [19]. The Potency in [15] is 9.35 µM (active); in [8] it was 7.43 µM (active); in experiment [16], 7.43 µM (active); in experiment [9], 20.9 µM (active); in [11], 20.9 µM (active); in [12] it was 20.9 µM (active).

As for `CCCN[C@H]1CCc2nc(N)sc2C1`, the Potency result in experiment [1], in experiment [2], in experiment [3], in [4], in [6] and in [18] was “inactive” throughout. In addition, the Potency entry in experiment [7], in experiment [14], in experiment [8], in [16], in experiment [9] and in [10] was “inactive” each time. Moreover, the Potency entry in experiment [11] and in experiment [12] was “inactive” throughout. Further, in experiment [13], the viability was 141%. Also, the Potency in experiment [19] is 18.7 µM (active).

Consider `CC(C)C[C@H](NC(=O)[C@H](CCc1ccccc1)NC(=O)CN1CCOCC1)C(=O)N[C@@H](Cc1ccccc1)C(=O)N[C@@H](CC(C)C)C(=O)[C@@]1(C)CO1`, for which the Potency is 0.0093 µM (active) in [1]; 0.003 µM (active) in [2]; 0.001 µM (active) in [3]; 0.0059 µM (active) in experiment [4]; 0.0118 µM (active) in experiment [17]; 0.0033 µM (active) in experiment [5]. Moreover, the Potency in experiment [6] was 0.0093 µM (active); in experiment [13], 0.0209 µM (active); in experiment [18] it was 0.0047 µM (active); in experiment [7] it was 0.001 µM (active); in experiment [14], 0.001 µM (active); in [19], 0.001 µM (active). Further, the Potency in [15] was 0.001 µM (active); in experiment [8], 0.001 µM (active); in experiment [16], 0.001 µM (active); in experiment [9], 0.0166 µM (active); in experiment [10], 0.0166 µM (active); in experiment [11] it was 0.0053 µM (active). Besides, the Potency in experiment [12] is 0.0053 µM (active).

Consider `CCn1cc(C(=O)O)c(=O)c2cc(F)c(N3CCN(C)CC3)cc21`, for which the Potency entry in experiment [1], in experiment [2], in experiment [4], in experiment [5], in experiment [14] and in [19] was “inactive” throughout. Moreover, the Potency result in experiment [15], in [8], in experiment [10] and in experiment [11] was “inactive” in each case. Also, the Potency in experiment [3] and in experiment [13] was 5.26 µM (active) each time.

`CCc1cc(C(N)=S)ccn1`: the Potency entry in [1], in experiment [2], in experiment [3], in [4], in experiment [6] and in [7] was “inactive” in each case. For the same compound, the Potency result in experiment [14], in experiment [16], in experiment [9], in experiment [10], in experiment [11] and in [12] was “inactive” throughout.

For the compound `COCCCOc1cc(C[C@@H](C[C@H](N)[C@@H](O)C[C@H](C(=O)NCC(C)(C)C(N)=O)C(C)C)C(C)C)ccc1OC`, the Potency entry in experiment [1], in [2], in experiment [3], in experiment [4], in experiment [5] and in [6] was “inactive” in each case. The Potency result in experiment [7], in [14], in experiment [8], in experiment [9], in experiment [10] and in experiment [11] was “inactive” throughout. Also, the Potency entry in [12] was “inactive”.

Regarding `CCc1c2c(nc3ccc(OC(=O)N4CCC(N5CCCCC5)CC4)cc13)-c1cc3c(c(=O)n1C2)COC(=O)[C@]3(O)CC`, the Potency in experiment [1] was 0.59 µM (active); in experiment [2] it was 1.87 µM (active); in experiment [3], 0.0372 µM (active); in experiment [4], 1.18 µM (active); in [17], 0.296 µM (active); in experiment [5], 1.48 µM (active). Moreover, the Potency was 13.2 µM (active) in experiment [6]; 0.526 µM (active) in [13]; 0.166 µM (active) in [18]; 0.418 µM (active) in [7]; 1.18 µM (active) in experiment [19]; 0.418 µM (active) in [15]. The Potency in experiment [8] is 0.935 µM (active); in experiment [9], 0.372 µM (active); in experiment [12], 0.469 µM (active).

For the compound `N[C@@H](C(=O)N[C@@H]1C(=O)N2C(C(=O)O)=C(Cl)CS[C@H]12)c1ccccc1`, the Potency entry in experiment [1], in experiment [2], in experiment [4], in experiment [6], in experiment [7] and in [15] was “inactive” each time. Further, the Potency result in experiment [8], in experiment [16], in experiment [9] and in experiment [10] was “inactive” each time. Moreover, in experiment [13], the viability was 123%.

Consider `CC(C)(C)C(=O)OCOP(=O)(COCCn1cnc2c(N)ncnc21)OCOC(=O)C(C)(C)C`, for which the Potency is 16.6 µM (active) in experiment [1]; 4.18 µM (active) in experiment [2]; 4.69 µM (active) in experiment [3]; 1.87 µM (active) in experiment [5]; 6.62 µM (active) in [6]; 20.9 µM (active) in experiment [13]. Also, the Potency is 0.332 µM (active) in experiment [18]; 0.469 µM (active) in [7]; 1.05 µM (active) in experiment [19]; 0.526 µM (active) in experiment [15]; 0.187 µM (active) in [8]; 18.7 µM (active) in [9]. Besides, the values for the Potency in experiment [10], in [11] and in [12] were 23.5 µM (active), 23.5 µM (active) and 11.8 µM (active), respectively.

Consider `CCN(CC)CCn1c(=O)c(Cc2ccc(OC)cc2)nc2ccccc21`, for which the Potency entry in [1], in [2], in [3], in experiment [5], in experiment [6] and in experiment [14] was “inactive” in each case. Further, the Potency entry in experiment [8], in [16], in [9], in [10], in [11] and in experiment [12] was “inactive” throughout. Also, the viability in experiment [13] was 134%.

The record behind these values is PubChem BioAssay (NCATS).
